The values that follow come from PubChem BioAssay (NCATS).

A number with no mark means an inactive call. Results filed as inconclusive are left out. Calls of active or inactive are those of the source. Unless noted, calls follow the shape of the dose curve; as a rule, active = well fitted curve in the direction sought with a large enough effect; inconclusive = small, poorly fitted or top-dose-only effect, or another doubt; inactive = no such curve, though single readings can be large; an effect the other way counts as inactive or inconclusive.

For assay [1], the target named is Cytochrome P450 3A4 (Homo sapiens) (UniProt P08684). Briefly: qHTS Assay for Inhibitors and Substrates of Cytochrome P450 3A4 (AID 884). Also: series mostly up to about 57 µM; % is scaled to controls: 0 for no effect and ±100 for the full control effect; nearly all actives have a fitted effect of over 50% in size. In outline:
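20 nM human CYP3A4 with 25 uM Luciferin-PPXE (at KM) in 200 mM KPO4, preincubated 10 min with compound; NADPH regeneration started a 60 min RT reaction. Luciferin detected by luminescence, normalized to 57 uM ketoconazole as full inhibition.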
Background: In qHTS, concentration-response curves come from the screen itself.

The target in assay [2] is Cytochrome P450 2D6 (Homo sapiens) (UniProt P10635). The experiment in a line: qHTS Assay for Inhibitors and Substrates of Cytochrome P450 2D6 (AID 891).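 Also: luciferin methyl ether substrate demethylated by CYP2D6 with NADPH regeneration; % is scaled to controls: 0 for no effect and ±100 for the full control effect; nearly all actives have a fitted effect of over 60% in size.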 In outline: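 Human CYP2D6 (5 nM) with 30 uM Luciferin-ME EGE (at Km) in 100 mM KPO4, compound preincubated 10 min, then NADPH regeneration system for 60 min at room temperature. Luciferin read by luminescence; normalized to 1.43 uM quinidine.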

The target of assay [3] is Cytochrome P450 2C19 (Homo sapiens) (UniProt P33261). The experiment in a line: qHTS Assay for Inhibitors and Substrates of Cytochrome P450 2C19 (AID 899). Also: potency is read from the fitted curve at half-maximal effect; nearly all actives have a fitted effect of over 60% in size. In outline: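 NADPH-dependent conversion of Luciferin-H EGE (10uM, at KM) by 5nM enzyme in 50mM KPO4, 60 min at 37C following 10 min compound preincubation. Stopped with luciferin detection buffer; luminescence read after 20 min.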

Assay [4] deals with Cytochrome P450 3A4 (Homo sapiens) (UniProt P08684). The experiment in a line: qHTS Assay for Activators of Cytochrome P450 3A4 (AID 885). Also: nearly all actives have a fitted effect of over 65% in size. In outline:
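Quantitative HTS format: compounds preincubated with 20nM human CYP3A4 and Luciferin-PPXE substrate at KM, reaction started by NADPH regeneration, stopped after 60 min, luciferase luminescence read 20 min later.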

The nature of assay [5]: qHTS for Inhibitors of Plasmodium falciparum (DD2) proliferation (AID 504314).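 Also: parasite DNA measured by SYBR Green fluorescence after red cell lysis; plate controls were DMSO vehicle for no effect and artemisinin wells for full effect.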 In outline:
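Fluorescence read-out (ex 485/em 535 nm) of SYBR Green-stained parasite DNA quantifies intraerythrocytic growth. Cultures at 0.3% parasitemia and 2.5% hematocrit were treated for 72 h; data normalized to DMSO and 0.29 uM artemisinin wells.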

Assay [6] can be described thus: qHTS for Inhibitors of Plasmodium falciparum (GB4) proliferation (AID 504315).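 Also: 0% = DMSO vehicle and -100% = 0.29 µM artemisinin control; nearly all actives have a fitted effect of over 50% in size.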 In outline:
(§1)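 Erythrocytes infected with P. falciparum line (0.3% parasitemia, 2.5% hematocrit final) incubated with compounds 72 h at 37 °C, 5% CO2; SYBR Green lysis buffer added, fluorescence read next day. Normalized to 0.29 uM artemisinin and DMSO.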

Assay [7] can be described thus: qHTS for Inhibitors of Plasmodium falciparum (CP250) proliferation (AID 504320).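 Also: plate controls were DMSO vehicle for no effect and 0.29 µM artemisinin control for full effect.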 In outline:
as §1

For assay [8], the target named is Atrial natriuretic peptide receptor 1 (Homo sapiens) (UniProt P16066). The experiment in a line: Natriuretic polypeptide receptor (hNpr1) antagonism - Pilot CMLD screen (AID 1347052; calls by dose curve;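 also: HEK293 cells with hNpr1 stimulated by hNppA peptide at 0.1 nM; cGMP level read as GloSensor luciferase luminescence after agonist stimulation; series mostly up to about 9.2 µM; % is scaled to controls: 0 for no effect and ±100 for the full control effect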).
Chain of Atrial natriuretic peptide receptor 1 (Homo sapiens) (P16066 whole entry, looked up): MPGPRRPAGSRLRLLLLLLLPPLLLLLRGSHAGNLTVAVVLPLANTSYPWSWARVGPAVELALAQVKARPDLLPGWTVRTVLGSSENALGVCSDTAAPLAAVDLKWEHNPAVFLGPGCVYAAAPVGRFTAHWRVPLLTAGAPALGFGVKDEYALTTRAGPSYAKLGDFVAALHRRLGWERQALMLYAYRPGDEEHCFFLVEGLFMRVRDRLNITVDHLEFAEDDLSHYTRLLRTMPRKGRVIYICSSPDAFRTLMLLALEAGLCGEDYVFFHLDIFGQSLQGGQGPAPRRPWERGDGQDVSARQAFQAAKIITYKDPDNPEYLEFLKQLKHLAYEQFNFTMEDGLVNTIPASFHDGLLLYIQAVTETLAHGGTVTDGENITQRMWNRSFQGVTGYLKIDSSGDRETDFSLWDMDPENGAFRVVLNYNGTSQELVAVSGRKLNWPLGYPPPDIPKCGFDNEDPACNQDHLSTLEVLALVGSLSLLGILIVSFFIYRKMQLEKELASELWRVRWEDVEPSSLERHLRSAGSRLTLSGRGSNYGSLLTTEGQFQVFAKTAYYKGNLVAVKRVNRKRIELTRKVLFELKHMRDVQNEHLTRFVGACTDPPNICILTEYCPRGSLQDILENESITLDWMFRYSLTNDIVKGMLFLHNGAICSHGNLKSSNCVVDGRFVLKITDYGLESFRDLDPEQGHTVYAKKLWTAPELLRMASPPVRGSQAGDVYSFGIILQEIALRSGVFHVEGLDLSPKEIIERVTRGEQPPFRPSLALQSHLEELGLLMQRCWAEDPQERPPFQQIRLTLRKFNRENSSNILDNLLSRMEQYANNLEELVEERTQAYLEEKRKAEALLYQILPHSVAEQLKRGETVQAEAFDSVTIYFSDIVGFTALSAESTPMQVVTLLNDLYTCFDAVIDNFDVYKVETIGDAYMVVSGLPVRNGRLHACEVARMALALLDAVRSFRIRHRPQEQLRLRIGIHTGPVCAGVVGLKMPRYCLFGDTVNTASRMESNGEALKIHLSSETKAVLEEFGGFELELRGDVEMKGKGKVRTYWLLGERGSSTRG

Chain of Cytochrome P450 3A4 (Homo sapiens) (P08684 whole entry, looked up): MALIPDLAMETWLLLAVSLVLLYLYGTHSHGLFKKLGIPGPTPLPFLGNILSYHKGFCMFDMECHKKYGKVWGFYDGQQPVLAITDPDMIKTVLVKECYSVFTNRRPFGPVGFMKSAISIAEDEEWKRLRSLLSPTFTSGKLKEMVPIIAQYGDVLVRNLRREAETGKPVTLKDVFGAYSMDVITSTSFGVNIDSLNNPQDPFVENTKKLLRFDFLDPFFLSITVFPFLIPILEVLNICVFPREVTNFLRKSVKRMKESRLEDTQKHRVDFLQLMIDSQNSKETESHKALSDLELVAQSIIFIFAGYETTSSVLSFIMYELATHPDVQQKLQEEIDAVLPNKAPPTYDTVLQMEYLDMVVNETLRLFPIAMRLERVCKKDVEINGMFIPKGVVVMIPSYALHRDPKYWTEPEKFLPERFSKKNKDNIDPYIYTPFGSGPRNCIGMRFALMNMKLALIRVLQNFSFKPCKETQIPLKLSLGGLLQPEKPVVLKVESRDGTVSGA
Chain of Cytochrome P450 2C19 (Homo sapiens) (P33261 whole entry, looked up): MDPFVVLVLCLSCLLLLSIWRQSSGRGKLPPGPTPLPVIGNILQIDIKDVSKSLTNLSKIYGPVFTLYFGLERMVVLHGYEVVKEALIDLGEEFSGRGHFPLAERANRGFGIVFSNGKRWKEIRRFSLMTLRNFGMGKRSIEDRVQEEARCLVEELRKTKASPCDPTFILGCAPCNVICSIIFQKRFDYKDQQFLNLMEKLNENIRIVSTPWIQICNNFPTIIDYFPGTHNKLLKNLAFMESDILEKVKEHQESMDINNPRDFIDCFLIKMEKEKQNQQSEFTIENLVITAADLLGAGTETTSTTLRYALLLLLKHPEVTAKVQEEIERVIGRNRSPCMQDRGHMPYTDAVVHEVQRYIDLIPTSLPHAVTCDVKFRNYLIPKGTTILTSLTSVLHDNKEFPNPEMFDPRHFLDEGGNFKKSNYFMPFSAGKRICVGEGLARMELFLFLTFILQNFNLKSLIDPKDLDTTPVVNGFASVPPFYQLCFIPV
Chain of Cytochrome P450 2D6 (Homo sapiens) (P10635 whole entry, looked up): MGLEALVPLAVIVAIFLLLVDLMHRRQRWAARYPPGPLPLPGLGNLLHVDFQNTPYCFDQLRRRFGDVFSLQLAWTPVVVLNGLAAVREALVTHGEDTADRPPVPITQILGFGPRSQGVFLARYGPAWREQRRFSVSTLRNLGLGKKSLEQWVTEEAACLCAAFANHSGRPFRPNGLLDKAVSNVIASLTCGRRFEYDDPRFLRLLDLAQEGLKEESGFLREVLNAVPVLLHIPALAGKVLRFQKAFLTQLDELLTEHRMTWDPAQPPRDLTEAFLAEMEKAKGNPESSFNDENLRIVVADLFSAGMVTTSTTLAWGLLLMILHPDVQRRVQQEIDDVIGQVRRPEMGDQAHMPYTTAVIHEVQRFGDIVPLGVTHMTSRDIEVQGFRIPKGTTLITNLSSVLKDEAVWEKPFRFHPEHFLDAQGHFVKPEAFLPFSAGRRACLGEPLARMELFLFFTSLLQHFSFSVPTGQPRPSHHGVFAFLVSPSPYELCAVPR

As to `COC(=O)C12CC3(CCC4C5C(C(OCc6ccccc6)C41)C52)OCCO3` (stereo not drawn), the activity change, negative = inhibition in assay [1] was -29.8% [at 11.4 µM]; in assay [2] it was 0.322% [at 11.4 µM]. Besides, in assay [3], the Potency is 1580 nM (active).
On to `Cc1ccc2[nH]c3nc(CCCn4ccnc4-c4ccccc4)nnc3c2c1`, for which the activity change, positive = activation in assay [4] is -50.4% [at 11.4 µM].
Consider `CC1=C[C@@H](C)O[C@@]2(C1)C(=O)Nc1cccc(Br)c12`, for which the Potency result in assay [5], in assay [6], in assay [7] and in assay [8] was “inactive” throughout.
Turning to `C#CCCCON=C1C[C@@H](O)[C@H](O)[C@H]2[C@@H]3C(=O)N(Cc4ccc5c(c4)OCO5)C(=O)[C@@H]3CC[C@H]12`, the Potency entry in assay [5], in assay [6], in assay [7] and in assay [8] was “inactive” throughout.
Regarding `COC(=O)CCCC1=CC2=CC(=O)C(C)(OC(=O)c3cccs3)C(=O)C2=CN1c1ccc(OC)cc1` (stereo not drawn), the activity, negative = inhibition in assay [5] is 1.04% [at 1.12 µM]. Besides, the Potency entry in assay [6], in assay [7] and in assay [8] was “inactive” each time.
Regarding `COc1ccc(-c2nc3c(c4c2C[C@H](c2ccccc2)OC4)CN(C(=O)c2cccnc2)CC3)c(C)c1`, the activity, negative = inhibition in assay [5] was 2.56% [at 1.12 µM]. In addition, the Potency result in assay [6], in assay [7] and in assay [8] was “inactive” in each case.
On to `C[C@@H]1CC[C@H]2C(=O)N(Cc3cccc([N+](=O)[O-])c3)C[C@H](O)CN2[C@@H]1c1cccc(Br)c1`, for which the Potency result in assay [5], in assay [6], in assay [7] and in assay [8] was “inactive” in each case.
In the case of `CCOC(=O)CN1C(=O)NC(c2ccc(Br)cc2)C(C(=O)OC)=C1C` (stereo not drawn), the Potency entry in assay [5], in assay [6], in assay [7] and in assay [8] was “inactive” in each case.
On to `COC(=O)CC=C1c2ccccc2C[C@H](OC)[C@@H]1C`, for which the Potency result in assay [5], in assay [6], in assay [7] and in assay [8] was “inactive” each time.
With `COc1ccc2c(c1)C(=O)[C@H](OC(=O)Nc1cc(OC)c(OC)c(OC)c1)[C@@H](c1ccc(OC)c(Br)c1)O2`, the Potency entry in assay [5], in assay [6], in assay [7] and in assay [8] was “inactive” in each case.
For `COC(=O)[C@H]1[C@@H](c2ccccc2)NC(=O)N(CCc2cc(OC)c(OC)c(OC)c2)[C@@H]1C`, the Potency result in assay [5], in assay [6], in assay [7] and in assay [8] was “inactive” each time.
For the molecule `COCC=CC1=CC2=CC(=O)C(C)(OC(=O)c3cnc4ccccc4n3)C(=O)C2=CN1CC(C)C` (stereo not drawn), the Potency result in assay [5], in assay [6], in assay [7] and in assay [8] was “inactive” in each case.
Turning to `C[C@H]1[C@@H](C(=O)N2CCCC2)CC(=O)C(=NOCc2ccccc2)C[C@H]1c1ccccc1`, the Potency result in assay [5], in assay [6], in assay [7] and in assay [8] was “inactive” in each case.
For the molecule `C=CCOC(=O)N[C@H](c1ccc(-c2ccccc2)cc1)[C@H](C)C=CCC(=O)OC`, the Potency result in assay [5], in assay [6], in assay [7] and in assay [8] was “inactive” throughout.
Regarding `COc1ccc(NC(=O)N2CCc3nc(-c4ccc(OC)cc4C)c4c(c3C2)CO[C@@H](c2ccccc2)C4)cc1`, the Potency entry in assay [5], in assay [6], in assay [7] and in assay [8] was “inactive” in each case.
As to `COc1ccc(O[C@H]2C=C[C@@H](c3ccccc3)O[C@H]2CON=C[C@@H](C)[C@H](OCc2ccccc2)C(C)C)cc1`, the Potency result in assay [5], in assay [6], in assay [7] and in assay [8] was “inactive” each time.
For the molecule `C=CCOC(=O)C(C(C)=O)[C@@H](NC(=O)OC)c1cccc(F)c1` (stereo partly drawn), the Potency entry in assay [5], in assay [6], in assay [7] and in assay [8] was “inactive” each time.
Turning to `COC(=O)[C@@H]1C=C[C@H](C)[C@H](CCOc2ccccc2)O1`, the Potency entry in assay [5], in assay [6], in assay [7] and in assay [8] was “inactive” throughout.
On to `COC(=O)[C@@H]1[C@@H](c2ccccc2)NC(=O)N(CCc2cc(OC)c(OC)c(OC)c2)[C@@H]1C`, for which the Potency entry in assay [5], in assay [6], in assay [7] and in assay [8] was “inactive” throughout.
In the case of `COC1=C[C@@H](C(=O)N[C@H]2CCCC[C@H]2NC(C)=O)[C@@H](C)[C@H](c2ccccc2)CC1=O`, the Potency result in assay [5], in assay [6], in assay [7] and in assay [8] was “inactive” throughout.
With `COc1ccc2c(c1)[C@H](C=Cc1ccccc1)[C@@H]([C@H](O)CO)O2`, the Potency result in assay [5], in assay [6], in assay [7] and in assay [8] was “inactive” throughout.
In the case of `CCCC[C@]12Cc3cc(C#N)ccc3[C@H](O1)c1c(cc(C)n(-c3ccccc3)c1=O)O2`, the Potency entry in assay [5], in assay [6], in assay [7] and in assay [8] was “inactive” each time.
In the case of `COc1ccc(N2C=C3C(=O)C(C)(OC(=O)C4CCCC4)C(=O)C=C3C=C2c2ccsc2)cc1` (stereo not drawn), in assay [5], the activity, negative = inhibition was -0.73% [at 1.12 µM]. For the same molecule, the Potency result in assay [6], in assay [7] and in assay [8] was “inactive” in each case.
In the case of `CC(CCN1CCCCc2nc(C)c(C)cc21)=NO[C@H](C)c1cn([C@H](CO)Cc2ccccc2)nn1`, the Potency entry in assay [5], in assay [6], in assay [7] and in assay [8] was “inactive” in each case.
For the molecule `COc1ccc(-c2nc3c(c4c2C[C@H](c2ccccc2)OC4)CN(C(=O)N[C@@H](C)c2ccccc2)CC3)c(C)c1`, the activity, negative = inhibition in assay [5] was 3.19% [at 1.12 µM]. Moreover, the Potency result in assay [6], in assay [7] and in assay [8] was “inactive” each time.
For `CCOC(=O)CCN1C(=O)[C@@H]2[C@H]3[C@H](O)[C@H](O)CC(=NNC(=O)OCc4ccccc4)[C@@H]3CC[C@H]2C1=O`, the Potency result in assay [5], in assay [6], in assay [7] and in assay [8] was “inactive” throughout.
In the case of `C[C@@H]1CC2CCCC2[C@]2(O1)C(=O)Nc1ccccc12` (stereo partly drawn), the Potency result in assay [5], in assay [6], in assay [7] and in assay [8] was “inactive” each time.
For `COc1ccc2c(c1)O[C@@H](c1ccc3c(c1)OCO3)[C@H](OC(=O)Nc1ccc(C)c(Br)c1)C2=O`, the Potency entry in assay [5], in assay [6], in assay [7] and in assay [8] was “inactive” each time.
Consider `COc1ccc(C=CNC(=O)c2ccc(OC)cc2)cc1`, for which the Potency result in assay [5], in assay [6], in assay [7] and in assay [8] was “inactive” in each case.
In the case of `COc1ccc2c(c1)C(=O)[C@H](OC(=O)N[C@H]1CCCc3ccccc31)[C@@H](c1ccc(OC)c(Br)c1)O2`, the Potency result in assay [5], in assay [6], in assay [7] and in assay [8] was “inactive” each time.
With `CC(C)OC(=O)[C@H](C)NC(=O)N1CCc2nc(-c3ccccc3)c3c(c2C1)CO[C@@H](C)C3`, the Potency result in assay [5], in assay [6], in assay [7] and in assay [8] was “inactive” in each case.
`C[C@H]1Cc2c(COc3ccccc3)nc3c(c2CO1)CN(C(=O)NCc1ccco1)CC3`: the activity, negative = inhibition in assay [5] is -0.216% [at 1.12 µM]. In addition, the Potency entry in assay [6], in assay [7] and in assay [8] was “inactive” throughout.
Take `CC(=O)O[C@H](C(=O)O[C@@H]1C[C@@H](CCC[C@H]2O[C@H](C(=O)OC(C)C)CC[C@@H]2C)O[C@@H](CC#N)C1)c1ccccc1`: the Potency result in assay [5], in assay [6], in assay [7] and in assay [8] was “inactive” in each case.
